Assay results published in PubChem BioAssay (NCATS).
Inconclusive results are not listed. Activity calls are given as the source filed them. Calls come from the whole dose curve; as a rule, active = well fitted inhibition curve with a large enough effect; inconclusive = small, poorly fitted or top-dose-only effect; inactive = flat fitted curve, though single readings scatter.

Experiments:
Experiment in all cases: Cytotoxic Profiling of Annotated Libraries Using Quantitative High-Throughput Screening (AID 1296008); note: nearly all actives have a fitted effect of over 60% in size
Details in all cases: Five cell lines viability, CellTiter-Glo ATP luminescence, 48-72 h; max response: hits give low values
CRL-7250 = normal cell line; tested on: CRL-7250
Summary of the method: (§1)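 Cells exposed to compounds for 48 or 72 hr at 37 degrees Celsius. Viability read as ATP-coupled luminescence with CellTiter-Glo after 10 min at room temperature.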

HEK293 = tested on: HEK293
Summary of the method: as §1

HaCat = tested on: HaCat
Summary of the method: as §1

KB-3-1 = tested on: KB-3-1
Summary of the method: as §1
% is set by controls: 0 for no effect and ±100 for the full control effect; potency is the fitted concentration of half-maximal effect.

CC1CC(C(O)C(C)(C)O)OC2CC3(C)C4(C)CCC5C(C)(C)C(=O)CCC5(C)C4CCC3(O)C12O (stereo not drawn)
inactive: max response (CRL-7250) 3.36% | max response (HEK293) -2.59% | max response (HaCat) 3.58% | outcome (KB-3-1)

C[C@H]1O[C@@H](O[C@H]2CC[C@@]3(C)C(CC[C@]4(C)C3CC=C3C5CC(C)(C)CC[C@]5(C(=O)O)CC[C@]34C(=O)O)C2(C)C)[C@H](O)[C@@H](O)[C@@H]1O (stereo partly drawn)
inactive: outcome (CRL-7250) | max response (HEK293) -5.54% | max response (HaCat) -21.6% | max response (KB-3-1) 4.81%

CC(C)=CCCC1(C)C=Cc2c(c(C)cc3c2[nH]c2ccccc23)O1 (stereo not drawn)
inactive: max response (CRL-7250) -19.1% | max response (HEK293) -24.1% | max response (HaCat) 3.9% | max response (KB-3-1) 6.53%

NCCCNc1ccc(Nc2nccc(Nc3cc(C4CC4)[nH]n3)n2)cc1
active: Potency (CRL-7250) 0.731 µM | Potency (HEK293) 1.03 µM | Potency (HaCat) 4.61 µM | Potency (KB-3-1) 820 nM

COC(=O)c1ccnc(-c2cc(C(=O)NCCc3ccccc3)ccn2)c1
inactive: max response (CRL-7250) -12.7% | max response (HEK293) -3.61% | max response (HaCat) 1.24% | max response (KB-3-1) 1.93%

COc1cc(O)c([C@@H](CC(=O)N2CC(C)CC(C)C2)c2ccc3c(c2)OCO3)c(OC)c1 (stereo partly drawn)
inactive: max response (CRL-7250) -6.18% | max response (HEK293) -5.89% | max response (HaCat) -11.1% | max response (KB-3-1) -2.57%

CCCCNc1ncc2c(-c3ccc(CN4CCN(C)CC4)cc3)cn(C3CCC(O)CC3)c2n1 (stereo not drawn)
active: Potency (CRL-7250) 5.17 µM | Potency (HEK293) 7.31 µM | Potency (HaCat) 0.92 µM | Potency (KB-3-1) 1030 nM

Cn1ncnc1COc1nn2c(-c3cc(F)ccc3F)nnc2cc1C(C)(C)C
inactive: max response (CRL-7250) -15.8% | max response (HEK293) 0.514% | max response (HaCat) -21.7% | max response (KB-3-1) 8.68%

Cn1nc(C(C)(C)C)cc1C(=O)NC(Cc1cccc(Cl)c1)C(=O)NCC#N (stereo not drawn)
inactive: outcome (CRL-7250) | max response (HEK293) -17.2% | max response (HaCat) -59.1% | max response (KB-3-1) 1.87%

CC1CCC2(CO)C(C(=O)O)=CCCC2C1(C)CCc1ccoc1 (stereo not drawn)
inactive: outcome (CRL-7250) | max response (HEK293) -3.01% | max response (HaCat) -11.9% | max response (KB-3-1) 3.67%

C=C(C(=O)O)C1CC2=C(C)CCCC2(C)C[C@@H]1O (stereo partly drawn)
inactive: outcome (CRL-7250) | max response (HEK293) -3% | max response (HaCat) 0.301% | outcome (KB-3-1)

C=CCC1=C[C@]2(OC)[C@H](C)[C@@H](c3ccc(O)c(OC)c3)O[C@]2(OC)CC1=O
inactive: max response (CRL-7250) -0.729% | max response (HEK293) 0.3% | max response (HaCat) 3.92% | max response (KB-3-1) 5.23%

COC(=O)/C=C/C12COC(C)(C)C1C(O)C(OC(C)=O)C1(C)C2CCC2(C)C(c3ccoc3)OC(=O)C3OC321 (stereo not drawn)
inactive: max response (CRL-7250) -1.53% | max response (HEK293) -22.6% | max response (HaCat) -1.09% | max response (KB-3-1) -5.77%

N[C@H]1Cc2ccccc2N(O)C1=O
active: Potency (HEK293) 25.9 µM
inactive: max response (CRL-7250) -6.2% | max response (HaCat) -0.256% | max response (KB-3-1) -13.7%

O=C(/C=C\c1ccc(O)cc1)N[C@@H](Cc1ccc(O)cc1)C(=O)O
inactive: max response (CRL-7250) -7.69% | max response (HEK293) 1.95% | max response (HaCat) -12.4% | max response (KB-3-1) 1.07%

CC(C)=CCC/C(C)=C/CCC1(C)Oc2c(c(O)cc3c2CN(C(CCC(=O)O)C(=O)O)C3=O)CC1O (stereo not drawn)
inactive: max response (CRL-7250) -8.75% | max response (HEK293) -4.48% | max response (HaCat) -10.3% | outcome (KB-3-1)

COc1ncc2cc(C(=O)Nc3cc(C(=O)NCc4cccc(Cl)c4)ccc3Cl)c(=O)[nH]c2n1
inactive: outcome (CRL-7250) | max response (HEK293) -14.6% | outcome (HaCat)
active: Potency (KB-3-1) 4110 nM

CC(Oc1ccc2[nH]nc(/C=C/c3cnn(CCO)c3)c2c1)c1c(Cl)cncc1Cl (stereo not drawn)
active: Potency (CRL-7250) 1.46 µM | Potency (HEK293) 2.91 µM | Potency (HaCat) 2.06 µM | Potency (KB-3-1) 291 nM

CC(=O)/C=C/[C@H]1[C@](C)(O)[C@@H](O)[C@H](OC(C)=O)C2C(C)(C)CCC[C@@]21C (stereo partly drawn)
inactive: max response (CRL-7250) 4.5% | max response (HEK293) -3.84% | max response (HaCat) -21.7% | outcome (KB-3-1)

O=C(O)c1cc(I)ccc1NC(=O)[C@H](Cc1ccccc1)NCc1ccccc1
inactive: max response (CRL-7250) -2.69% | max response (HEK293) -1.33% | max response (HaCat) -2.36% | max response (KB-3-1) -0.475%

CC1(C)CCCC2(C)C1C(O)C=C(CO)C2(O)CO (stereo not drawn)
inactive: outcome (CRL-7250) | max response (HEK293) -0.916% | max response (HaCat) -4.77% | outcome (KB-3-1)

CC(=O)N[C@@H](CCCCN)C(=O)N(C)[C@@H](CC(C)C)C(=O)N[C@H](C(=O)N(C)[C@@H](Cc1ccccc1)C(=O)N[C@H](Cc1ccccc1)C(N)=O)C(C)C
inactive: outcome (CRL-7250) | max response (HEK293) -3.34% | max response (HaCat) -11.8% | outcome (KB-3-1)
